From PubChem BioAssay AID1159580 (chemical genetic matrix, 2015)
Values joined by “and” are separate entries in the source; they are usually repeats but may differ in a detail not shown here. Equal entries are not always repeated. In all, about 5,500 compounds went through this assay and about 2,000 (36%) were called active. Roughly 18% stayed inconclusive and do not appear here. No stated cut-off is given here; in the data, active means normalized growth mostly below about 0.91 (no sharp cut-off); inconclusive means no clear call, values can overlap the other calls; inactive means mostly above about 0.92. Some of the results follow.

Experiment: chemical genetic growth profiling, strain panel (AID 1159580);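 further: tested at 20 µM; growth read once vehicle control cultures reached saturation at 30 °C; 1 = growth at the plate median or of vehicle wells; lower values mean less growth of the strain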
Conditions: S. cerevisiae deletion strains, growth OD

Measured: normalized growth

C[C@@H]1CC(Cl)CC[C@H]1C(=O)OC(C)(C)C (some centres not stated)
inactive: locus YAL013W, strain DEP1, hits give low values 0.987 | locus YAL021C, strain ccr4, hits give low values 1.02 | locus YAL026C, strain drs2, hits give low values 0.973 | locus YAL030W, strain snc1, hits give low values 0.982 | locus YBL061C, strain skt5, hits give low values 0.983 | locus YBR009C, strain hhf1, hits give low values 0.948 | locus YBR021W, strain FUR4, hits give low values 0.976 | locus YBR023C, strain chs3, hits give low values 0.98 | locus YBR171W, strain sec66, hits give low values 0.979 | locus YBR229C, strain ROT2, hits give low values 0.992 | locus YBR231C, strain swc5, hits give low values 0.986 | locus YBR279W, strain paf1, hits give low values 0.993 | locus YCL011C, strain gbp2, hits give low values 0.979 | locus YCL016C, strain dcc1, hits give low values 0.98 | locus YCL029C, strain bik1, hits give low values 0.98 | locus YCL061C, strain MRC1, hits give low values 0.983 | locus YCL069W, strain vba3, hits give low values 0.985 | locus YCR088W, strain abp1, hits give low values 0.987 | locus YDL005C, strain med2, hits give low values 0.991 | locus YDL035C, strain GPR1, hits give low values 0.995 | locus YDL040C, strain nat1, hits give low values 0.982 | locus YDL074C, strain BRE1, hits give low values 0.948 | locus YDL101C, strain DUN1, hits give low values 0.985 | locus YDL134C, strain PPH21, hits give low values 0.997 | locus YDL185W, strain tfp1, hits give low values 0.952 | locus YDL192W, strain arf1, hits give low values 0.983 | locus YDR001C, strain nth1, hits give low values 0.976 | locus YDR069C, strain doa4, hits give low values 0.97 | locus YDR101C, strain arx1, hits give low values 0.969 | locus YDR137W, strain rgp1, hits give low values 0.93 | locus YDR150W, strain NUM1, hits give low values 0.984 | locus YDR159W, strain sac3, hits give low values 0.915 | locus YDR162C, strain NBP2, hits give low values 0.992 | locus YDR195W, strain ref2 0.961 | locus YDR297W, strain sur2, hits give low values 0.981 | locus YDR318W, strain mcm21, hits give low values 0.988 | locus YDR334W, strain swr1, hits give low values 0.978 | locus YDR335W, strain msn5, hits give low values 0.981 | locus YDR388W, hits give low values 0.994 | locus YDR392W, strain spt3, hits give low values 0.774 | locus YDR502C, strain sam2, hits give low values 0.992 | locus YEL003W, strain gim4, hits give low values 0.976 | locus YEL037C, strain rad23, hits give low values 0.983 | locus YEL061C, strain CIN8 (second series), hits give low values 0.984 | locus YEL061C, strain CIN8, hits give low values 0.989 | locus YER015W, strain faa2, hits give low values 0.986 | locus YER016W, strain bim1, hits give low values 0.975 | locus YER110C, hits give low values 0.986 | locus YER111C, strain swi4, hits give low values 0.964 | locus YER155C, strain BEM2 (second series), hits give low values 0.956 | locus YER155C, strain BEM2, hits give low values 0.997 | locus YER167W, strain BCK2, hits give low values 0.993 | locus YFR010W, strain ubp6, hits give low values 0.98 | locus YGL078C, strain dbp3, hits give low values 0.983 | locus YGL086W, strain mad1, hits give low values 1 | locus YGL167C, strain pmr1, hits give low values 0.973 | locus YGL173C, strain kem1, hits give low values 0.968 | locus YGL227W, strain vid30, hits give low values 0.988 | locus YGL240W, strain doc1, hits give low values 0.978 | locus YGL248W, strain PDE1, hits give low values 0.995 | locus YGL253W, strain hxk2, hits give low values 0.969 | locus YGR078C, strain PAC10, hits give low values 0.971 | locus YGR135W, strain pre9, hits give low values 0.988 | locus YGR229C, strain SMI1, hits give low values 0.909 | locus YGR252W, strain gcn5, hits give low values 1.19 | locus YHR013C, strain ard1, hits give low values 0.95 | locus YHR027C, strain rpn1, hits give low values 0.981 | locus YHR030C, strain SLT2, hits give low values 0.982 and 1.01 | locus YHR079C, strain IRE1 (second series), hits give low values 0.985 | locus YHR079C, strain IRE1, hits give low values 1.01 | locus YHR094C, strain hxt1, hits give low values 0.972 | locus YHR129C, strain ARP1, hits give low values 0.985 | locus YHR142W, strain chs7, hits give low values 1.01 | locus YHR200W, strain rpn10, hits give low values 0.997 | locus YIL066C, strain RNR3, hits give low values 0.995 | locus YIL073C, strain SPO22, hits give low values 0.96 | locus YIL125W, strain kgd1, hits give low values 0.987 | locus YIR030C, strain dcg1, hits give low values 0.993 | locus YJL092W, strain hpr5, hits give low values 0.984 | locus YJL095W, strain BCK1 (second series), hits give low values 0.984 | locus YJL095W, strain BCK1, hits give low values 1 and 1.01 | locus YJL115W, strain asf1, hits give low values 0.993 | locus YJL129C, strain trk1, hits give low values 0.975 | locus YJL134W, strain LCB3, hits give low values 0.99 | locus YJL154C, strain vps35, hits give low values 0.98 | locus YJL164C, strain tpk1, hits give low values 1 | locus YJL166W, strain qcr8, hits give low values 0.986 | locus YJL168C, strain set2, hits give low values 0.979 | locus YJL187C, strain SWE1 (second series), hits give low values 0.975 | locus YJL187C, strain SWE1, hits give low values 0.986 | locus YJR043C, strain POL32, hits give low values 0.977 | locus YJR066W, strain TOR1, hits give low values 0.939
